The panel holds about 83,000 compounds, 20% with a hit somewhere; the sample as a whole holds those more often.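 Single-concentration screen, 48 h exposure, 96-well plates. Endpoint: percent growth. Below 10 = active.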 Unmarked numbers belong to inactive results. The source made the active and inactive calls.
Legend:
Assay in all cases: NCI-60 one-dose screen, 48 h (100 = growth as untreated, 0 = no growth, -100 = all killed)
Conditions in all cases: 10 µM unless noted
[1] = test system: NCI-H23 lung
[2] = test system: HOP-62 NSCLC
[3] = test system: NCI-H460 lung
[4] = test system: HOP-92 NSCLC
[5] = test system: A549/ATCC NSCLC
[6] = test system: 786-0 renal
[7] = test system: COLO 205 colon
[8] = test system: DU-145 prostate
[9] = test system: K-562 leukemia
[10] = test system: MALME-3M melanoma
[11] = test system: MDA-MB-231 breast
[12] = test system: RXF 393 renal
[13] = test system: SF-268 CNS
[14] = test system: SF-295 CNS
[15] = test system: SF-539 CNS
[16] = test system: UACC-257 melanoma
[17] = test system: M14 melanoma
[18] = test system: HCT-15 colon
[19] = test system: NCI-H522 lung

SMILES | growth [1] | growth [2] | growth [3] | growth [4] | growth [5] | growth [6] | growth [7] | growth [8] | growth [9] | growth [10] | growth [11] | growth [12] | growth [13] | growth [14] | growth [15] | growth [16] | growth [17] | growth [18] | growth [19]
COc1cc(C2C3=C(COC3=O)N(CCO)c3cc4c(cc32)CCC4)cc(OC)c1O (centres undefined) | 45.1% | 41.2% | -22.7% (active) | 97.5% | 18.1% | 27% | 13.6% | -25.8% (active) | 14.7% | 54.7% | 18% | -35.8% (active) | 43.6% | -2.29% (active) | -22.6% (active) | 36.2% | 1.16% (active) | 17.9% | –
Clc1ccc(Nc2scc3[n+]2CCC3)cc1 | 92.7% | 99.8% | 102% | 81% | 92.4% | 94.9% | 120% | 101% | – | 95.9% | 95.9% | – | 93.2% | 94.5% | 97.1% | 94% | 103% | – | 93.5%
COc1ccc(-c2cn[nH]c2-c2ccc(OC)c(O)c2)cc1 | 92.8% | 66.4% | 76.6% | 61.5% | 76% | 92.5% | 116% | 96.9% | – | 98.6% | 68.4% | – | 77.9% | 81.7% | 76.9% | 92.3% | 64.2% | 50% | –
CCOc1cccc(/C=N\Nc2nc(=O)cc(C(=O)OC)s2)c1O | 85.7% | 85.6% | 44% | 60.1% | 63.1% | 83.9% | 91.6% | 103% | 50.8% | 66.8% | 78.7% | 97% | 76% | 57.5% | 82.6% | 78.2% | 63.7% | 45.6% | –
COc1ccc2c(c1)C=C1CSCC3=Cc4cc(OC)ccc4OC13O2 | 18.7% | 38.2% | 6.88% (active) | 44.9% | 23.6% | 38.6% | 3.24% (active) | 17.7% | 11% | 45.2% | 16.4% | 5% (active) | 41.1% | 2.44% (active) | -25.4% (active) | 74.7% | 17.2% | 18.2% | –
Nc1nc(-c2ccccc2Br)nn1-c1nc2ccccc2s1 | 98% | 105% | 100% | 99.6% | 98.4% | 104% | 110% | 110% | 94.8% | 105% | 101% | 104% | 97.4% | 102% | 99.6% | 89% | 98.3% | 97.2% | 85.6%
O=c1oc2ccc(Br)cc2c(=O)n1-c1ccc(I)cc1F | 1.15% (active) | 1.91% (active) | 3.43% (active) | -16.6% (active) | 6.38% (active) | 2.68% (active) | 51.2% | 13.6% | 5.48% (active) | -28.3% (active) | -19.1% (active) | -1.04% (active) | 6.16% (active) | -61.3% (active) | 1.29% (active) | -16.3% (active) | -9.72% (active) | 1.62% (active) | -13.4% (active)
Cn1cc([C@@H]2Nc3ccc4[nH]ncc4c3[C@H]3[C@H]4CCC(C4)[C@H]32)c(C(F)(F)F)n1 | 90.6% | 53% | 27.9% | 64.1% | 41.1% | 59.1% | 52.7% | 72.9% | 15.7% | 40.2% | 61.6% | 53.4% | 53% | 37.7% | 41.1% | 50.1% | 27.5% | 30.8% | 2.48% (active)
COc1ccc(/C=C2\NC(=O)NC2=O)cc1O | 98.1% | 108% | 98.4% | 89.2% | 99.1% | 97.8% | 117% | 116% | 106% | 105% | 114% | 111% | 106% | 94.2% | 106% | 99.4% | 89.8% | 99% | 98%
CCOC(=O)C1(C(=O)OCC)N=C(c2ccccc2)C=C1c1ccccc1 | 86.4% | 105% | 104% | 66.5% | 86.7% | 96% | 99.9% | 106% | 65.2% | 86.4% | 96.3% | 74.9% | 92.6% | 84.9% | 94% | 92.1% | 90.5% | 96.5% | 64.4%
O=C(Nc1ccc(Cl)cc1)c1cc2ccccc2cc1OP(=O)(O)O | -0.361% (active) | 32.3% | 14.2% | -24% (active) | 16.4% | 20.6% | 98.9% | 24.9% | 27.1% | -16.3% (active) | 55.5% | – | 32% | -7.61% (active) | 32.1% | 15.7% | 31.9% | 23.2% | 3.47% (active)
